In ChEMBL document CHEMBL3988442, “University of Dundee, Small-Polar-MMV Screening Library” (2021) one finds Percent Effect data, which are given here for 50 compounds.

Assay [1] concerns the target T1, Aspartate--tRNA(Asp/Asn) ligase (Mycobacterium tuberculosis (strain ATCC 25618 / H37Rv)) (UniProt P9WFW3). Note: in the data most compounds retested in dose-response had high values.
T1 sequence (whole entry): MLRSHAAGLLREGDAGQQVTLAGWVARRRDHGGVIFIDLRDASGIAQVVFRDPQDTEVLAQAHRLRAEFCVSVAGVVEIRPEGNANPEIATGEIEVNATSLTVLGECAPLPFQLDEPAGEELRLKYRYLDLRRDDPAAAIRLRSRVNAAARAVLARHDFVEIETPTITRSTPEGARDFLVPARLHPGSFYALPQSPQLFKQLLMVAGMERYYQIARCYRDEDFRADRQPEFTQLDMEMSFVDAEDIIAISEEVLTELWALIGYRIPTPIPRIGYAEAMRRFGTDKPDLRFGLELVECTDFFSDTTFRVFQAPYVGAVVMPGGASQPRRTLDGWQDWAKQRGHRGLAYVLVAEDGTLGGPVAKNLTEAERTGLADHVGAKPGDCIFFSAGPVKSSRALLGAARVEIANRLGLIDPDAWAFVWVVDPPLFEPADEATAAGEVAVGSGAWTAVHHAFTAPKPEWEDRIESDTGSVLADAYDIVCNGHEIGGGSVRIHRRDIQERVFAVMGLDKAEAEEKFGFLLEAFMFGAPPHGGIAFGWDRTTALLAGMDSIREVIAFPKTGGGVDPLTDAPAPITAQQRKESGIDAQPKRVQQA
Description: Assay for Asp RNA synthetase-1 from Mycobacterium tuberculosis. It counts as functional. On the set-up: scale not given: direction of the effect not stated beside the values. Particulars: 30 µM.

The target of assay [2] is Shiga toxin 2 (Escherichia coli O157:H7) (UniProt P09385+P09386). Description: E. coli 0.157:H7 Shiga Toxin SOP - stx2 screening assay. In kind it is functional. More on the design: scale not given: direction of the effect not stated beside the values. The note with it: 30 µM.

`Cc1cccc(CN(C)Cc2nc3c(cnn3C)c(=O)[nH]2)c1`: the Percent Effect in assay [1] worked out at 3.62%; in assay [2], 35.9%.

Regarding `COc1cc(CN(C)C(=O)NCCC2CCCO2)ccc1SC` (stereo not given), the values for the Percent Effect in assay [1] and in assay [2] were -3.98% and -6.71%, respectively.

In the case of `O=C(CC1CC1)N1CC[C@H]2[C@@H]1CCC(=O)N2c1cccnc1`, the Percent Effect in assay [1] is -4.48%; in assay [2], -0.916%.

Consider `O=C(NCc1cc[nH]n1)NCC(c1ccccc1Cl)N1CCCC1` (stereo not given), for which the Percent Effect in assay [1] worked out at 5.68%; in assay [2], 4.8%.

As for `CC(C(=O)N1CCCN(c2ccc(C#N)cc2)CC1)n1ccnc1` (stereo not given), the Percent Effect is -2.92% in assay [1] and 4.39% in assay [2].

Turning to `O=C(NC(CO)CO)c1coc(COc2cccc(F)c2)n1`, the results for the Percent Effect in assay [1] and in assay [2] were -1.14% and -3.72%, respectively.

Turning to `CC(C)c1cc(NC(=O)CN2CCc3c(nc(C(C)C)n3C)C2)on1`, the Percent Effect is -3.67% in assay [1] and -13.4% in assay [2].

As to `Cc1nc(CN2C(=O)C[C@H]3[C@H]2CCN3C2CCOCC2)cs1`, the Percent Effect was -3.97% in assay [1] and 9.23% in assay [2].

Turning to `COc1ccc(-c2noc(CN3CCOCC3C)n2)cc1OC` (stereo not given), the Percent Effect came out at 4.1% in assay [1] and 26.5% in assay [2].

On to `O=C(c1ncccn1)N1C[C@H]2CCC[C@@]2(COCc2cccnc2)C1`, for which the Percent Effect is 1.54% in assay [1] and -6.19% in assay [2].

On to `Cc1cn2c(n1)CCC(NC(=O)CCC(F)(F)F)C2` (stereo not given), for which the Percent Effect in assay [1] is -0.225%; in assay [2] it was 5.05%.

Turning to `COCCN(CCc1ccccc1)Cc1nc2c(cnn2C)c(=O)[nH]1`, the Percent Effect stood at 1.95% in assay [1] and 29.5% in assay [2].

With `CCOCC1CN(Cc2cnn(C)c2)Cc2nn(C)cc21` (stereo not given), the Percent Effect was -3.19% in assay [1] and -11.8% in assay [2].

Take `Cc1noc([C@@]23CCO[C@@H]2CCN(C(=O)c2sccc2C)C3)n1`: the Percent Effect in assay [1] was -0.466%; in assay [2], -3.55%.

As for `O=C(CN1CCC(c2cccc(F)c2)C1)NCC(F)(F)F` (stereo not given), the results for the Percent Effect in assay [1] and in assay [2] were -6.79% and 2.95%, respectively.

For the compound `Cc1ccc(NC(=O)N2CCC(NC(=O)c3ccc(C)o3)CC2)cc1`, the Percent Effect in assay [1] is -0.605%; in assay [2] it was 25.3%.

`O=S(=O)(c1cccnc1)N1CCN(CCn2ccnc2)CC1`: the Percent Effect in assay [1] is -4.66%; in assay [2] it was -38.1%.

As for `Cc1nc(CN2CCC(CNC(=O)Nc3ccccn3)CC2)oc1C`, the Percent Effect was 5.15% in assay [1] and -4.66% in assay [2].

For the compound `O=C(CCN1C(=O)CCC1=O)Nc1cnn(-c2ccccc2Cl)c1`, the Percent Effect in assay [1] is 2.85%; in assay [2], 1.3%.

Regarding `COc1ccc(C2=C(C)C(N3CCc4ccccc43)=NS2(=O)=O)cc1`, the values for the Percent Effect in assay [1] and in assay [2] were -2.38% and -24.6%, respectively.

For `CCN1CC(C(=O)N2CCC(Oc3ccccc3Cl)CC2)CC1=O` (stereo not given), the Percent Effect in assay [1] is 2.64%; in assay [2], -34.4%.

Turning to `COc1ccc(Cl)cc1NCC(=O)NCCNc1cnccn1`, the Percent Effect in assay [1] was -0.88%; in assay [2] it was 25.1%.

As for `O=C(CCOc1ccccc1)N1CCC(Nc2cccnn2)CC1`, the Percent Effect in assay [1] was 4.24%; in assay [2], 6.7%.

On to `Cc1nc(CN2CCCN(CCOc3cccc(C#N)c3)CC2)no1`, for which the Percent Effect worked out at 5.09% in assay [1] and 19.3% in assay [2].

In the case of `Cc1cnn(C2CCCN(C(=O)c3cn4cccnc4n3)C2)c1` (stereo not given), the Percent Effect in assay [1] was -0.409%; in assay [2] it was 8.96%.

On to `CN(C)C(=O)Cc1nc(CN2CCOC(Cn3cccn3)C2)cs1` (stereo not given), for which the Percent Effect in assay [1] is -3.5%; in assay [2], -20.8%.

On to `Cc1nc(C)n(CC2CCCN2Cc2ccn(-c3ccccc3)n2)n1` (stereo not given), for which the Percent Effect in assay [1] was 0.0463%; in assay [2], -14.6%.

As to `Cc1cccc(-n2cc(C(=O)N3CCCC(n4cccn4)C3)nn2)c1` (stereo not given), the Percent Effect in assay [1] is 1.99%; in assay [2], -13.8%.

In the case of `Cc1ccc(C2CCCCCN2Cc2cn(C)nc2C)cc1` (stereo not given), the results for the Percent Effect in assay [1] and in assay [2] were -5.2% and -29%, respectively.

Consider `Cc1cnn(CCNCc2nc(Cc3ccccc3)no2)c1`, for which the Percent Effect is -1.23% in assay [1] and 25% in assay [2].

`COc1c(C2CCCN2C(=O)c2ccc(Cl)o2)c(C)nn1C` (stereo not given): the Percent Effect in assay [1] is -4.35%; in assay [2] it was 9.5%.

Consider `CN1CC(=O)N(c2cnn(C)c2)CC12CCN(Cc1ccccc1)C2` (stereo not given), for which the Percent Effect in assay [1] is -0.707%; in assay [2], -5.72%.

With `Cc1cnn(CC2CCCN2C(=O)c2ccc3nnc(C)n3c2)c1` (stereo not given), the Percent Effect in assay [1] is 0.189%; in assay [2], -37.5%.

As to `CCOC1CCCN(C(=O)NCCc2ccn(-c3ccccc3)n2)C1` (stereo not given), the figures for the Percent Effect in assay [1] and in assay [2] were 0.577% and 12.9%, respectively.

Regarding `CN(C)C(=O)NC1COC2(CCN(C(=O)Nc3ccccc3)CC2)C1` (stereo not given), the Percent Effect was 7.1% in assay [1] and -15.4% in assay [2].

In the case of `c1cc2nc(C3CCN(CC4CC4)CC3)nn2cc1N1CCCC1`, the Percent Effect is -1.69% in assay [1] and -3.75% in assay [2].

`Cc1ccc(S(=O)(=O)NC2CNC(=O)C2)cc1C` (stereo not given): the Percent Effect in assay [1] was -1.98%; in assay [2], 9.86%.

Turning to `CN1CCC(CCNC(=O)c2ccc(N(C)S(C)(=O)=O)cc2Cl)CC1`, the Percent Effect is 1.1% in assay [1] and -50.8% in assay [2].

With `O=C1CC(c2cccc(O)c2)c2c(c(C(=O)O)cn2-c2ccccc2)N1` (stereo not given), the Percent Effect in assay [1] is 22.9%; in assay [2], -12.9%.

As for `O=C(N1CCOCC1)N1CCc2ncnc(NC3CC3)c2CC1`, the Percent Effect was 6.32% in assay [1] and -39.4% in assay [2].

On to `Cc1ccccc1CNC(=O)CN1CCN(Cc2nccn2C)CC1`, for which the Percent Effect in assay [1] is 8.88%; in assay [2], 6.67%.

`O=C1NCCCCC1Sc1nnc(-c2cccnc2)n1C1CC1` (stereo not given): the Percent Effect in assay [1] is -3.62%; in assay [2] it was 7.22%.

In the case of `CCc1nc(C2CCCN2C(=O)C2=COCC2)no1` (stereo not given), the Percent Effect in assay [1] was -0.485%; in assay [2], -3.44%.

In the case of `CC(NC(=O)NCc1cccnc1N1CCCCC1)c1nccs1` (stereo not given), the Percent Effect was -6.16% in assay [1] and -7.44% in assay [2].

Regarding `Fc1cccc(N2C[C@H]3CCN(c4cccnc4)C[C@H]3C2)c1`, the Percent Effect was 6.15% in assay [1] and -16.5% in assay [2].

On to `CN(C)[C@@H]1CCN(C(=O)c2ccsc2)[C@H]1Cc1cnn(C)c1`, for which the values for the Percent Effect in assay [1] and in assay [2] were -0.691% and -4.3%, respectively.

For the compound `CC(=O)Nc1ncc(S(=O)(=O)Nc2ccc(F)cc2F)s1`, the Percent Effect in assay [1] is 2.53%; in assay [2], -38.5%.

With `COCC1Cn2nnc(-c3cnn(C)c3)c2CN1Cc1ccco1` (stereo not given), the values for the Percent Effect in assay [1] and in assay [2] were 0.436% and -1.07%, respectively.

With `CCO[C@@H]1CCN(C(=O)c2ccc[nH]2)[C@@H]1Cc1cnn(C)c1`, the Percent Effect in assay [1] is -1.78%; in assay [2], 5.04%.

In the case of `Cn1cccc1C(=O)N1CCCC2(CCCN2Cc2cccnc2)C1` (stereo not given), the Percent Effect stood at 7.03% in assay [1] and 19.4% in assay [2].
